Results from PubChem BioAssay AID493185 (National Center for Advancing Translational Sciences (NCATS), 2011).
Calls of active or inactive are those of the source. Calls follow the shape of the dose curve; as a rule, active = well fitted activation curve with a large enough effect; inconclusive = small, poorly fitted or top-dose-only effect; inactive = no such curve, though single readings can be large or run the other way.

Experiment: Counterscreen for Identifying a Potential Treatment of Ataxia-Telangiectasia: Hit Validation; as to activation: 0% is about no effect
Conditions: cell-free AlphaLISA/AlphaScreen artifact counterscreen, PBS only, no cells; series mostly up to 76.9 µM; activation: at the top concentration
Procedure, shortened: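 Cell-free AlphaLISA counterscreen: compounds (up to 76.7 uM final) in PBS with detection mix of anti-pKAP1 and anti-KAP1 antibodies on donor/acceptor beads plus lysis buffer, incubated 6 hr at 25C before AlphaScreen read.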
Potency is read from the fitted curve at half-maximal effect.

SMILES | activation | Potency
O=C(C[n+]1ccc2c(c1)nnn2-c1ccccc1)c1ccc(Cl)cc1 | -17.7% (inactive) | –
OC(CN1CCCCC1)Cn1c2ccc(Cl)cc2c2cc(Cl)ccc21 (centres undefined) | -8.2% (inactive) | –
COc1cc(C(=O)NCCC(=O)NCCCN2CCCCC2)cc(OC)c1OC | 19.2% (inactive) | –
CC(=O)c1sc2nc(C)c3c(c2c1N)CCCC3 | – | 46.3 µM (active)
CCOC(=O)N1CCN(c2nc(N(c3ccccc3)c3ccccc3)nc(-n3ccnc3)n2)CC1 | -3.76% (inactive) | –
Cc1ccc(NC(=O)CSc2nnc([C@H](C)NC(=O)OC(C)(C)C)o2)c(C)c1 | 44.6% (inactive) | –
COc1ccccc1C1CCN(C(=O)c2ccc(Cl)cc2)CC1 | 5.38% (inactive) | –
CCOC(=O)c1ccccc1NC(=O)c1ccc2nc[nH]c2c1 | -1.54% (inactive) | –
COc1ccc(Oc2ncnc3c2oc2ccc(Br)cc23)cc1 | -9.23% (inactive) | –
CCN(CC)S(=O)(=O)c1ccc(Cl)c(NC(=O)CCCCl)c1 | 6.77% (inactive) | –
CCOC(=O)C1CCN(C(=O)c2cc3cc(Cl)ccc3[nH]2)CC1 | -3.28% (inactive) | –
CC(=O)Nc1ccc(NC2=CC(=O)c3ccccc3C2=O)cc1 | -19.7% (inactive) | –
Cc1ccc2c(c1)C(=O)CC(O)(C(F)(F)F)O2 (centres undefined) | -6.56% (inactive) | –
COc1ccc(C2/C=C\CN(S(=O)(=O)c3ccc4ccccc4c3)CC(=O)N2Cc2ccc(F)cc2)cc1 (centres undefined) | -14.6% (inactive) | –
O=C(Nc1ccc(N2CCCC2)cc1)c1ccc(Cl)cc1Cl | -6.77% (inactive) | –
Cc1nc(Nc2ccc(Cl)cc2)c2oc3ccccc3c2n1 | 0% (inactive) | –
Cc1cc(C)c2c(Cn3ccnc3)cc(=O)oc2c1 | 6.77% (inactive) | –
CC(C)(C)C1CCC2(CC1)SCC(=O)N2c1ccccc1 (centres undefined) | -13.1% (inactive) | –
COC(=O)c1ccncc1C(=O)Nc1ccc(Oc2ncc(C(F)(F)F)cc2Cl)cc1 | -5.74% (inactive) | –
